For 4 compounds, growth results are on record in PubChem BioAssay (NCI).

Compounds without any hit were thinned out: in the full panel of roughly 83,000, 20% have a hit.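 Single-concentration screen, 48 h exposure, 96-well plates. Endpoint: percent growth. Below 10 = active.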 A number with no mark means an inactive call.

The subject of this experiment is MDA-MB-468 breast. In words: NCI-60 one-dose screen, 48 h (100 = growth as untreated, 0 = no growth, -100 = all killed). The following applies: 10 µM unless noted.
Turning to `COc1cccc(/C=N/Nc2nc3ccccc3s2)c1OC`, the growth is 80.3%.

As for `O=C1[C@H]2Cc3c([nH]c4ccccc34)[C@@H](c3c(Cl)cccc3Cl)N2C(=O)CN1C1CCN(CC2CCCCC2)CC1`, the growth is 80.5%.

For the compound `CC1Cc2ccccc2N1NC(=O)c1ccc(Cl)c(S(N)(=O)=O)c1` (centres undefined), the growth was 94.8%.

Consider `O=NN(C(=O)NC1CCC(C(=O)O)CC1)C1CCC(C(=O)O)CC1` (centres undefined), for which the growth was 96.1%.
